# Test results taken from the supplement of paper PMC6897291.
# How the values were obtained:
# RIVA [1] = assay: growth inhibition by drug plus 177Lu-lilotomab satetraxetan (1 - RLU/untreated control) (fraction); higher = stronger inhibition; conditions: 177Lu-lilotomab satetraxetan 0.5 ug/ml
# Summary of the method: (§1)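 RIVA or U-2932 cells were left untreated or pretreated for 18 h with a radiolabelled anti-CD37 antibody conjugate (~600 MBq/mg) at 0.5 µg/ml for RIVA or 1 µg/ml for U-2932. The cells were then washed and seeded at 3,000 cells/well on plates pre-printed with the Selleck Cambridge Cancer Compound library, dosed at 10/100 nM for RIVA and 10/1,000 nM for U-2932. From day 3, RealTime-Glo luminescence was read daily after 1 h at 37°C. Growth inhibition was taken as one minus RLU over the mean of the untreated no-drug wells, of which there were 48 per plate.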
# U-2932 [2] = assay: growth inhibition by drug alone (1 - RLU/untreated control) (fraction); higher = stronger inhibition; conditions: 177Lu-lilotomab satetraxetan 0 ug/ml
# Summary of the method: as §1
# RIVA [3] = assay: as above; conditions: 177Lu-lilotomab satetraxetan 0 ug/ml
# Summary of the method: as §1
# U-2932 [4] = assay: growth inhibition by drug plus 177Lu-lilotomab satetraxetan (1 - RLU/untreated control) (fraction); higher = stronger inhibition; conditions: 177Lu-lilotomab satetraxetan 1 ug/ml
# Summary of the method: as §1
SMILES,"growth inhibition by drug plus 177Lu-lilotomab satetraxetan (RIVA [1]; 100 nM, time (day): 5)","growth inhibition by drug plus 177Lu-lilotomab satetraxetan (RIVA [1]; 100 nM, time (day): 6)","growth inhibition by drug alone (U-2932 [2]; 10 nM, time (day): 3)","growth inhibition by drug alone (U-2932 [2]; 10 nM, time (day): 4)","growth inhibition by drug alone (U-2932 [2]; 10 nM, time (day): 5)","growth inhibition by drug alone (U-2932 [2]; 10 nM, time (day): 6)","growth inhibition by drug alone (U-2932 [2]; 1000 nM, time (day): 3)","growth inhibition by drug alone (U-2932 [2]; 1000 nM, time (day): 4)","growth inhibition by drug alone (U-2932 [2]; 1000 nM, time (day): 5)","growth inhibition by drug alone (U-2932 [2]; 1000 nM, time (day): 6)","growth inhibition by drug alone (RIVA [3]; 10 nM, time (day): 3)","growth inhibition by drug alone (RIVA [3]; 10 nM, time (day): 4)","growth inhibition by drug alone (RIVA [3]; 10 nM, time (day): 5)","growth inhibition by drug alone (RIVA [3]; 10 nM, time (day): 6)","growth inhibition by drug alone (RIVA [3]; 100 nM, time (day): 3)","growth inhibition by drug alone (RIVA [3]; 100 nM, time (day): 4)","growth inhibition by drug alone (RIVA [3]; 100 nM, time (day): 5)","growth inhibition by drug alone (RIVA [3]; 100 nM, time (day): 6)","growth inhibition by drug plus 177Lu-lilotomab satetraxetan (U-2932 [4]; 10 nM, time (day): 3)","growth inhibition by drug plus 177Lu-lilotomab satetraxetan (U-2932 [4]; 10 nM, time (day): 4)","growth inhibition by drug plus 177Lu-lilotomab satetraxetan (U-2932 [4]; 10 nM, time (day): 5)","growth inhibition by drug plus 177Lu-lilotomab satetraxetan (U-2932 [4]; 10 nM, time (day): 6)","growth inhibition by drug plus 177Lu-lilotomab satetraxetan (U-2932 [4]; 1000 nM, time (day): 3)","growth inhibition by drug plus 177Lu-lilotomab satetraxetan (U-2932 [4]; 1000 nM, time (day): 4)","growth inhibition by drug plus 177Lu-lilotomab satetraxetan (U-2932 [4]; 1000 nM, time (day): 5)","growth inhibition by drug plus 177Lu-lilotomab satetraxetan (U-2932 [4]; 1000 nM, time (day): 6)","growth inhibition by drug plus 177Lu-lilotomab satetraxetan (RIVA [1]; 10 nM, time (day): 3)","growth inhibition by drug plus 177Lu-lilotomab satetraxetan (RIVA [1]; 10 nM, time (day): 4)","growth inhibition by drug plus 177Lu-lilotomab satetraxetan (RIVA [1]; 10 nM, time (day): 5)","growth inhibition by drug plus 177Lu-lilotomab satetraxetan (RIVA [1]; 10 nM, time (day): 6)","growth inhibition by drug plus 177Lu-lilotomab satetraxetan (RIVA [1]; 100 nM, time (day): 3)","growth inhibition by drug plus 177Lu-lilotomab satetraxetan (RIVA [1]; 100 nM, time (day): 4)"
COc1ccc(CCN2CCN(CCCc3ccccc3)CC2)cc1OC,0.119,0.162,,,,,,,,,,,,,,,,,,,,,,,,,,,,,,
N#Cc1c(O)c2c(-c3ccc(-c4ccccc4O)cc3)csc2[nH]c1=O,0.487,0.49,0.111,0.0478,-0.0374,-0.062,0.0299,-0.017,-0.0537,0.0109,0.017,-0.0012,-0.079,-0.317,-0.44,-0.357,-0.367,-0.39,0.00586,0.0777,0.105,0.108,0.0618,0.0835,0.123,0.191,0.57,0.613,0.615,0.612,0.402,0.488
C[C@@H]1C[C@H]2[C@@H]3CCC4=CC(=O)C=C[C@]4(C)[C@@]3(F)[C@@H](O)C[C@]2(C)[C@@]1(O)C(=O)CO [Dexamethasone],0.417,0.414,0.345,0.301,0.236,0.236,0.466,0.472,0.362,0.306,0.0365,0.0468,-0.018,-0.23,-0.0879,-0.051,-0.149,-0.312,0.277,0.301,0.26,0.353,0.422,0.466,0.406,0.431,0.415,0.467,0.484,0.498,0.362,0.429
CCOc1ccn(-c2ccc(F)cc2)c(=O)c1C(=O)Nc1ccc(Oc2ccnc(N)c2Cl)c(F)c1,0.523,0.514,0.143,0.12,-0.0713,-0.014,0.036,0.0178,-0.127,-0.209,0.0958,0.084,0.0356,-0.0223,-0.0283,0.013,-0.000157,-0.0616,0.12,0.152,0.188,0.258,0.0517,0.106,0.162,0.259,0.626,0.638,0.657,0.657,0.445,0.512
CN(C)CCOc1ccc(-c2nc(-c3ccncc3)c(-c3ccc4c(c3)CC/C4=N\O)[nH]2)cc1,0.378,0.441,-0.0248,-0.0722,-0.0892,0.0453,0.104,0.0148,0.0221,0.134,-0.226,-0.183,-0.167,-0.14,-0.788,-0.651,-0.644,-0.615,-0.0652,-0.0236,0.0668,0.196,0.124,0.0207,0.0638,0.259,0.358,0.494,0.536,0.556,-0.0096,0.315
O=C(Nc1ccccc1-c1cn2c(CN3CCNCC3)csc2n1)c1cnc2ccccc2n1,0.516,0.514,0.102,0.0775,-0.0151,-0.0612,0.0868,0.0879,0.00704,-0.1,0.0628,0.0902,0.0591,-0.163,-0.0368,-0.02,-0.0409,-0.193,0.0225,0.0594,0.101,0.14,0.141,0.171,0.103,0.146,0.404,0.522,0.563,0.562,0.418,0.513
C[C@@H](O[C@H]1OCCN(Cc2n[nH]c(=O)[nH]2)[C@H]1c1ccc(F)cc1)c1cc(C(F)(F)F)cc(C(F)(F)F)c1 [Aprepitant (MK-0869)],0.441,0.419,-0.0806,-0.0554,-0.0486,0.0358,-0.0765,-0.0282,-0.0265,-0.0573,-0.223,-0.258,-0.291,-0.358,-0.233,-0.342,-0.277,-0.366,-0.142,-0.123,-0.143,-0.121,-0.075,0.0386,0.0779,0.19,0.306,0.465,0.481,0.488,0.319,0.43
Nc1ccccc1NC(=O)c1ccc(CNc2nccc(-c3cccnc3)n2)cc1 [Mocetinostat (MGCD0103)],0.705,0.7,0.00982,0.0102,0.0298,0.152,0.868,0.878,0.889,0.91,-0.0534,-0.0971,-0.0989,-0.142,0.358,0.254,0.208,0.152,-0.0242,-0.00346,0.0145,0.11,0.876,0.893,0.907,0.934,0.466,0.553,0.579,0.576,0.681,0.692
